# Experimental data published in PMC7862700, “An all-to-all approach to the identification of sequence-specific readers for epigenetic DNA modifications on cytosine”.
# Experiments:
# Assay in all cases: DAPPL (digital affinity profiling via proximity ligation, sequencing); 10 mM Tris-HCl pH 7.5, 50 mM NaCl, 1 mM DTT, 4% glycerol, room temperature, 30 min; GST-TFs on glutathione beads, 16-mer random dsDNA library, 0.1% formaldehyde crosslink after washing; high values mean tight binding
# HSF1 = HSF1 (Homo sapiens, UniProt Q00613 1-529); conditions: protein: recombinant; tags: N-terminal GST; chain copies: 3; dsDNA, one strand shown
# HSF1, sequence (Q00613 whole entry, the tested form may be a part): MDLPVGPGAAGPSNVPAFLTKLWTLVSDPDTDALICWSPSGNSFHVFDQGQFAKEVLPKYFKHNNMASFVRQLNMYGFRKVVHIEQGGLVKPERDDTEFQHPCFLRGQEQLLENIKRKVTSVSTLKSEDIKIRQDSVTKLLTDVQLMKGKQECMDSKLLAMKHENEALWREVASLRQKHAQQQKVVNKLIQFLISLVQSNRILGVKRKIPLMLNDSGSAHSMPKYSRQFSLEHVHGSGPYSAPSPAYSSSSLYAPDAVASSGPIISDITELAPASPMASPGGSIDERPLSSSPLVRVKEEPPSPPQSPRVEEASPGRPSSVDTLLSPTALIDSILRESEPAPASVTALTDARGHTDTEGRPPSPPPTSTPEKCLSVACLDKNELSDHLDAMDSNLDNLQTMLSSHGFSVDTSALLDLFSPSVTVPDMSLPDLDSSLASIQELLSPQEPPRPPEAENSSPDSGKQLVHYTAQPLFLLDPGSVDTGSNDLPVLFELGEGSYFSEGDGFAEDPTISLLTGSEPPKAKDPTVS
# Summary of the method: (§1)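 Pools were built from human transcription factors expressed in yeast as GST fusions, captured on glutathione beads and DNA-barcoded, along with a tag-only sample. Incubation with 200 nmole of a 16-mer random double-stranded DNA library lasted 30 min at room temperature in Tris/NaCl/DTT/glycerol buffer, and was followed by washing, 0.1% formaldehyde crosslinking, proximity ligation, PCR amplification and Illumina NextSeq500 sequencing. Binding signal is the quotient of each hexamer's read frequency for a factor and its frequency for the tag-only sample.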
# CRX = CRX (Homo sapiens, UniProt O43186 1-299); conditions: protein: recombinant; tags: N-terminal GST; dsDNA, one strand shown
# CRX, sequence (O43186 whole entry): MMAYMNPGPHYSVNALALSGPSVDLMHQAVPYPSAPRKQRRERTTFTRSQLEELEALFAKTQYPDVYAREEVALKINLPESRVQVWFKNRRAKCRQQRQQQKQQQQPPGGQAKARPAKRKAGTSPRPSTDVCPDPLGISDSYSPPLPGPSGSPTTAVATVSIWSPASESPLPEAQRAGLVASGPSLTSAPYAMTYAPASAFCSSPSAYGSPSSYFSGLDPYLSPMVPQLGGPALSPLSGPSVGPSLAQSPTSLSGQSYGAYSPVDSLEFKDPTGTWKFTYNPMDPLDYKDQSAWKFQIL
# Summary of the method: as §1
# ELF1 = ELF1 (Homo sapiens, UniProt P32519 1-619); conditions: protein: recombinant; tags: N-terminal GST; dsDNA, one strand shown
# ELF1, sequence (P32519 whole entry): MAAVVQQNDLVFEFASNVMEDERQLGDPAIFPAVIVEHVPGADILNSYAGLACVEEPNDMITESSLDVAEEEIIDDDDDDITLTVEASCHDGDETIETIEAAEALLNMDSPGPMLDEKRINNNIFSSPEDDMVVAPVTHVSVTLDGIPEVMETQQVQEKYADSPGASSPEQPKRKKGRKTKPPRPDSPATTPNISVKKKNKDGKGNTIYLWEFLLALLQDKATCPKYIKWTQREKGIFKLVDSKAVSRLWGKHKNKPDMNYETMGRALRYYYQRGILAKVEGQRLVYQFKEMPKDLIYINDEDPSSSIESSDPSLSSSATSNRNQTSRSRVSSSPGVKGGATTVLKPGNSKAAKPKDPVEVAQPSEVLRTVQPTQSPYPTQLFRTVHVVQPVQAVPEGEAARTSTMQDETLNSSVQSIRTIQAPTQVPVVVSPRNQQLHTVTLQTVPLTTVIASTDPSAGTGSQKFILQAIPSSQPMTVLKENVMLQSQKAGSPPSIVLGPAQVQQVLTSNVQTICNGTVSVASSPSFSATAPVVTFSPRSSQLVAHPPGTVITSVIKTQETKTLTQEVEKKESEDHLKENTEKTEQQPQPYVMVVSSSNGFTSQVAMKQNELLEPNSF
# Summary of the method: as §1
# EHF = molecular target: T1, EHF (Homo sapiens, UniProt Q9NZC4 1-300); conditions: protein: recombinant; tags: N-terminal GST; dsDNA, one strand shown
# T1 sequence: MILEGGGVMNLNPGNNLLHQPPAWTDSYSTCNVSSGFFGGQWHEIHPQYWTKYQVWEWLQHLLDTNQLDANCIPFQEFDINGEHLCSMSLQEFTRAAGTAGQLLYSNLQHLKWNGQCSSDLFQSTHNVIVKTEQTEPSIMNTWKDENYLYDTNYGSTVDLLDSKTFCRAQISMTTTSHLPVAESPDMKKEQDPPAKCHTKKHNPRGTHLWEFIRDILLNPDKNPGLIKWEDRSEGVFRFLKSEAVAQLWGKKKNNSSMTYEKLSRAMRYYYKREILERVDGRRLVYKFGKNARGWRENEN
# Summary of the method: as §1
# ELK3 = molecular target: T2, ELK3 (Homo sapiens, UniProt P41970 1-407); conditions: protein: recombinant; tags: N-terminal GST; dsDNA, one strand shown
# T2 sequence: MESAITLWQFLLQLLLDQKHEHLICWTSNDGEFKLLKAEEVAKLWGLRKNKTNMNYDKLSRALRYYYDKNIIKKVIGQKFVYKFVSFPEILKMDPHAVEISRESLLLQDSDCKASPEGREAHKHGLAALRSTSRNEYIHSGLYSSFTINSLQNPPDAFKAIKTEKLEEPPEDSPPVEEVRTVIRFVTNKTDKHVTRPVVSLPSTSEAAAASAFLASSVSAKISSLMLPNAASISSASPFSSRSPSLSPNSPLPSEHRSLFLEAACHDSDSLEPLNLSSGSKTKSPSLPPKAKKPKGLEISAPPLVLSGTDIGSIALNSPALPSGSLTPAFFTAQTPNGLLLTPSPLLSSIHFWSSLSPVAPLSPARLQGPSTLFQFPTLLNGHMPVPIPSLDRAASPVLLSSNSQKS
# Summary of the method: as §1
# ETV2 = molecular target: T3, ETV2 (Homo sapiens, UniProt O00321 1-342); conditions: protein: recombinant; tags: N-terminal GST; dsDNA, one strand shown
# T3 sequence: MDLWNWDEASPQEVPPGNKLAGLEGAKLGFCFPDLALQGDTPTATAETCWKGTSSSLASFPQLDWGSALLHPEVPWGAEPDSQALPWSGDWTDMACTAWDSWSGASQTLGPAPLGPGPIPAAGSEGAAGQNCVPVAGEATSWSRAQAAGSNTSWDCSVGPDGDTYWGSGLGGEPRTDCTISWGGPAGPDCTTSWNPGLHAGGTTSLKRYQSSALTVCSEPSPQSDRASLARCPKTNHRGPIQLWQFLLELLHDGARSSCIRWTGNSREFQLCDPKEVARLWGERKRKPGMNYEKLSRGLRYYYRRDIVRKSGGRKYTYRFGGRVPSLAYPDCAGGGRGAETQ
# Summary of the method: as §1
# ETV3L = molecular target: T4, ETV3L (Homo sapiens, UniProt Q6ZN32 1-361); conditions: protein: recombinant; tags: N-terminal GST; dsDNA, one strand shown
# T4 sequence: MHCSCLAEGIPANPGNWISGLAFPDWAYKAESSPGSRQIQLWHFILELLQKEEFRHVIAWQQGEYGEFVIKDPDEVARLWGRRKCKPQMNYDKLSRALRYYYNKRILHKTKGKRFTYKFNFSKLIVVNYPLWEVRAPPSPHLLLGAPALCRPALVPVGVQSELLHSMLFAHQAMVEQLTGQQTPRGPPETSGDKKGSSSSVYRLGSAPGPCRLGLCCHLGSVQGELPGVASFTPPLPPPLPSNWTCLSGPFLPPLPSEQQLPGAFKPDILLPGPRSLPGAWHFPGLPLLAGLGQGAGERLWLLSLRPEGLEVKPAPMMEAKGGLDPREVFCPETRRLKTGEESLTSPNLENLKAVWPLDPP
# Summary of the method: as §1
# ETS2 = molecular target: T5, ETS2 (Homo sapiens, UniProt P15036 1-469); conditions: protein: recombinant; tags: N-terminal GST; dsDNA, one strand shown
# T5 sequence: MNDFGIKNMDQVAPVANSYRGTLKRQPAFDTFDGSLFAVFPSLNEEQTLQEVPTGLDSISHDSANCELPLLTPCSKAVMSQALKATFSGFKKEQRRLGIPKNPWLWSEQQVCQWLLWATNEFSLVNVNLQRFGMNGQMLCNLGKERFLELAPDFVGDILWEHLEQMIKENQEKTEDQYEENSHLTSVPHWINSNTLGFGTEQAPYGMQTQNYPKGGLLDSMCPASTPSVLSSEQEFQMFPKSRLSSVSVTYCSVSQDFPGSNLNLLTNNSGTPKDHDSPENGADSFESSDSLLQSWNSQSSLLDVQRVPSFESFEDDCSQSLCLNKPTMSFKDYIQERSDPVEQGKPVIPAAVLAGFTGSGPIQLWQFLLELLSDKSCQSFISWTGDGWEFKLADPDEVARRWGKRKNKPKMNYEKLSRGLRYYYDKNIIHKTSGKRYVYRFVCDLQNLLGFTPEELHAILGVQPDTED
# Summary of the method: as §1
# SPDEF = molecular target: T6, SPDEF (Homo sapiens, UniProt O95238 1-335); conditions: protein: recombinant; tags: N-terminal GST; dsDNA, one strand shown
# T6 sequence: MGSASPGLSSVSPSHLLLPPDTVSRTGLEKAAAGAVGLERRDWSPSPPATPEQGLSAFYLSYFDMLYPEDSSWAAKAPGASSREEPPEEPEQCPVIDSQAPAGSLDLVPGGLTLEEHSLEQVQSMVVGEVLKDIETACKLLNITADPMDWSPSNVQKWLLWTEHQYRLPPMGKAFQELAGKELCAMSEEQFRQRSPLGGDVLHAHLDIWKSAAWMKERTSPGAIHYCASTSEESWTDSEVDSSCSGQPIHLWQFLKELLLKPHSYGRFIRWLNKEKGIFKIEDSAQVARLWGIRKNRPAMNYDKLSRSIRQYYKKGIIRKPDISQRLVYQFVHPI
# Summary of the method: as §1
# ETV7 = molecular target: T7, ETV7 (Homo sapiens, UniProt Q9Y603 1-341); conditions: protein: recombinant; tags: N-terminal GST; dsDNA, one strand shown
# T7 sequence: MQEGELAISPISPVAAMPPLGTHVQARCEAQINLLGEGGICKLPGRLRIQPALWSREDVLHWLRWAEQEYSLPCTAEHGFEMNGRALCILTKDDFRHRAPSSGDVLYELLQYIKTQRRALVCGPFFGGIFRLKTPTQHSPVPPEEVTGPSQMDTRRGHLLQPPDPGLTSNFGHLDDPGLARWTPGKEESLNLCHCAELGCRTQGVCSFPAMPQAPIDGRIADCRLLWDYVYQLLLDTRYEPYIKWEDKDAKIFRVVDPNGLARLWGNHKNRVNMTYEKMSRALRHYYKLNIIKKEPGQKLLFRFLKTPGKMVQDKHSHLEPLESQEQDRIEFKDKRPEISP
# Summary of the method: as §1
# ETV6 = ETV6 (Homo sapiens, UniProt P41212 1-452); conditions: protein: recombinant; tags: N-terminal GST; dsDNA, one strand shown
# ETV6, sequence (P41212 whole entry): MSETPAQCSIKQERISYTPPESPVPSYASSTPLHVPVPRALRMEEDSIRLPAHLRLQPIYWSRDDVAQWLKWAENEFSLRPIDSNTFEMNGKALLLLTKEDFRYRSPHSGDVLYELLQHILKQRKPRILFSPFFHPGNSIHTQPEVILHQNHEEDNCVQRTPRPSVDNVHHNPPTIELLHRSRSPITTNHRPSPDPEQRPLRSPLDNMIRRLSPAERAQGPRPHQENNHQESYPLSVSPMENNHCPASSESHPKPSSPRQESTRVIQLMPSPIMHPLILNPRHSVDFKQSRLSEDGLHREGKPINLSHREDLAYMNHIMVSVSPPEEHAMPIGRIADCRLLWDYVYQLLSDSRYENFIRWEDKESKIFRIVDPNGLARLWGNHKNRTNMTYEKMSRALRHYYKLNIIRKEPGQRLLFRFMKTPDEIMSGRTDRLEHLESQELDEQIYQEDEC
# Summary of the method: as §1
# ELK1 = molecular target: T8, ELK1 (Homo sapiens, UniProt P19419 1-428); conditions: protein: recombinant; tags: N-terminal GST; dsDNA, one strand shown
# T8 sequence: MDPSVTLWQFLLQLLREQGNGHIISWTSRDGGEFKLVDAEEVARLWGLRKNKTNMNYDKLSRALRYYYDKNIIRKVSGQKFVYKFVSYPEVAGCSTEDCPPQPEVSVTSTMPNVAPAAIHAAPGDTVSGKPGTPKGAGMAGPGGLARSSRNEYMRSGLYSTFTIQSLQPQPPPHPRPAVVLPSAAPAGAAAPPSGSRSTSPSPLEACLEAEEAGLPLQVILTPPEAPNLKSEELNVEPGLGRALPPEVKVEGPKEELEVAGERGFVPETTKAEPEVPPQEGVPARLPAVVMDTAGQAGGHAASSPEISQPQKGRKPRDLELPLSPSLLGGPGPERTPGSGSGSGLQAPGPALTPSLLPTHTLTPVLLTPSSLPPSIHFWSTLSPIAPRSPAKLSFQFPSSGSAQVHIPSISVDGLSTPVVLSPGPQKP
# Summary of the method: as §1
# SPIB = SPIB (Homo sapiens, UniProt Q01892 1-262); conditions: protein: recombinant; tags: N-terminal GST; dsDNA, one strand shown
# SPIB, sequence (Q01892 whole entry): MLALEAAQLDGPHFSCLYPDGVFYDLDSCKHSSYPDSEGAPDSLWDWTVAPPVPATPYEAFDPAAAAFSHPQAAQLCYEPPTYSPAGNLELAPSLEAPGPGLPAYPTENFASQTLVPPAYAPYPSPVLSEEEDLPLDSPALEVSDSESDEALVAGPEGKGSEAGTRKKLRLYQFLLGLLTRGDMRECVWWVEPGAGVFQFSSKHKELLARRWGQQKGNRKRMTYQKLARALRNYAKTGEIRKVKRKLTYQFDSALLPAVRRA
# Summary of the method: as §1
sequence,measurement,setting,value
AGATTG,binding signal,HSF1,"1.01 fold enrichment (6-mer frequency, TF over GST control)"
same,binding signal,CRX,"1.06 fold enrichment (6-mer frequency, TF over GST control)"
GGCTTT,binding signal,ELF1,"1.04 fold enrichment (6-mer frequency, TF over GST control)"
same,binding signal,EHF,"1.05 fold enrichment (6-mer frequency, TF over GST control)"
same,binding signal,ELK3,"1.11 fold enrichment (6-mer frequency, TF over GST control)"
same,binding signal,HSF1,"1.11 fold enrichment (6-mer frequency, TF over GST control)"
same,binding signal,ETV2,"1.15 fold enrichment (6-mer frequency, TF over GST control)"
same,binding signal,CRX,"1.47 fold enrichment (6-mer frequency, TF over GST control)"
same,binding signal,ETV3L,"1.03 fold enrichment (6-mer frequency, TF over GST control)"
same,binding signal,ETS2,"1.03 fold enrichment (6-mer frequency, TF over GST control)"
same,binding signal,SPDEF,"1 fold enrichment (6-mer frequency, TF over GST control)"
same,binding signal,ETV7,"1.16 fold enrichment (6-mer frequency, TF over GST control)"
same,binding signal,ETV6,"1.06 fold enrichment (6-mer frequency, TF over GST control)"
GCATTA,binding signal,HSF1,"1.16 fold enrichment (6-mer frequency, TF over GST control)"
same,binding signal,CRX,"1.64 fold enrichment (6-mer frequency, TF over GST control)"
TTAGAG,binding signal,HSF1,"1.25 fold enrichment (6-mer frequency, TF over GST control)"
same,binding signal,ETV2,"1.01 fold enrichment (6-mer frequency, TF over GST control)"
same,binding signal,CRX,"1.77 fold enrichment (6-mer frequency, TF over GST control)"
GAATGG,binding signal,ELK1,"1 fold enrichment (6-mer frequency, TF over GST control)"
same,binding signal,EHF,"1.02 fold enrichment (6-mer frequency, TF over GST control)"
same,binding signal,SPIB,"1.06 fold enrichment (6-mer frequency, TF over GST control)"
same,binding signal,HSF1,"1.07 fold enrichment (6-mer frequency, TF over GST control)"
same,binding signal,ETV2,"1.1 fold enrichment (6-mer frequency, TF over GST control)"
same,binding signal,ETV3L,"1.01 fold enrichment (6-mer frequency, TF over GST control)"
same,binding signal,ETV6,"1.04 fold enrichment (6-mer frequency, TF over GST control)"
AATCGT,binding signal,HSF1,"1.01 fold enrichment (6-mer frequency, TF over GST control)"
same,binding signal,CRX,"1.15 fold enrichment (6-mer frequency, TF over GST control)"
ATTAGA,binding signal,HSF1,"1.45 fold enrichment (6-mer frequency, TF over GST control)"
same,binding signal,CRX,"1.95 fold enrichment (6-mer frequency, TF over GST control)"
AGAATC,binding signal,HSF1,"1.74 fold enrichment (6-mer frequency, TF over GST control)"
same,binding signal,CRX,"1.21 fold enrichment (6-mer frequency, TF over GST control)"
